The list is not random: actives were taken first. Their share in the collection is about 1.4%.
LYP act – activators of human LYP (PTPN22) phosphatase. 96,000 tested, 0.11% active. Q9Y2R2. activation, % at 2 µM. recombinant LYP, DiFMUP fluorescence; 0 = plate median, 100 = signal doubled;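 active = activation at 2 µM above a set limit, the mean plus 5 SD, cut at about 37% in these data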
S1P2 blocker – antagonists of human S1P2 receptor; inhibition, % at 5 µM; 97,000 tested, 0.21% active; cell-based S1P2 antagonist assay, inhibition at 5 uM; O95136; in the data active = inhibition above about 45%;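 note: CRE beta-lactamase reporter cells expressing human S1P2 stimulated with S1P; 0% = agonist at EC80 alone and 100% = agonist plus reference antagonist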
Target sequence (O95136 whole entry, looked up): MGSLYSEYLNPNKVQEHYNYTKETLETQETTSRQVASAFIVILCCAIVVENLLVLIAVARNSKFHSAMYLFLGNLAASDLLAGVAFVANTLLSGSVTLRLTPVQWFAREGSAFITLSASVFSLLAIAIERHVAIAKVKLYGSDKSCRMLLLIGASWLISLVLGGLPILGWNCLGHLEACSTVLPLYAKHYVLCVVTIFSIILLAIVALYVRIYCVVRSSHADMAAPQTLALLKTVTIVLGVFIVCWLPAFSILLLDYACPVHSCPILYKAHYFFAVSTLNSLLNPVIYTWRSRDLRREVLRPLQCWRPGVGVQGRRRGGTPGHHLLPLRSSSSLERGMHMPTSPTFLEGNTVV
LYP inh 2 – blocks human PTPN22 phosphatase activity; 96,000 tested, 0.21% active; recombinant LYP catalytic domain, DiFMUP fluorescence; Q9Y2R2; inhibition, % at 2 µM;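 active = inhibition at 2 µM at or above a set limit, the screen mean plus 3 SD, cut at about 24% in these data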;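 note: 0% = DMSO with enzyme and 100% = enzyme fully blocked by orthovanadate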
GALR2 blocker – blocks the human galanin receptor 2; GALR2-expressing cells, antagonist mode; inhibition, % at 4 µM; 140,000 tested, 0.39% active; in the data active = inhibition above about 27%;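 note: cells stimulated with galanin 1-16 at roughly its EC80; 0% = agonist challenge control and 100% = basal control without agonist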
Target sequence (O43603 whole entry, looked up): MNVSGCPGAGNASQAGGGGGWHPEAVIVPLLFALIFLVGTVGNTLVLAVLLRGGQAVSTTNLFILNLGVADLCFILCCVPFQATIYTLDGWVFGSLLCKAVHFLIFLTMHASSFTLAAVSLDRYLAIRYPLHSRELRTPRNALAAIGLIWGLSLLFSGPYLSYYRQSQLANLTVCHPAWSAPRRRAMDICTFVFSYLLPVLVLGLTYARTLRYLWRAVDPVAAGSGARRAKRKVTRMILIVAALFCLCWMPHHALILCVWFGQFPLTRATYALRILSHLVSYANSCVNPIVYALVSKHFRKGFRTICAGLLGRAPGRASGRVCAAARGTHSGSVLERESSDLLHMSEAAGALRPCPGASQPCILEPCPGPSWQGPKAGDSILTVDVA
S1P2 agonist – S1P2 (human) receptor agonism; O95136; S1P2-expressing cell line, agonist reporter read-out; activation, % at 4.5 µM; 97,000 tested, 0.46% active; AID 729; in the data active = activation above about 16%;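 note: 0% = vehicle low control and 100% = maximal reference agonist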
GALR2 agonist – GALR2 (human) receptor agonism; activation, % (no concentration beside the values); GALR2-expressing cells, agonist activation read-out; O43603; 140,000 tested, 0.48% active; in the data active = activation above about 5%, passing the limit was not always enough;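 note: 0% = vehicle buffer wells and 100% = reference agonist at full effect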
* = called active by the depositor; · = no result shown.

SMILES | LYP act | S1P2 blocker | LYP inh 2 | GALR2 blocker | S1P2 agonist | GALR2 agonist
Cc1cccn2c(=O)c3cc(C(=O)NCCN4CCOCC4)c(=N)n(CCc4ccccc4)c3nc12 | -7.2 | -31.9 | 5.6 | -28.6 | 38.7* | 7.9*
O=C(/C=C/c1ccco1)c1ccc(NC(=O)C23CC4CC(CC(C4)C2)C3)cc1 | · | · | · | -5.8 | · | -1.3
CCc1ccc(-c2nc(NC(=S)NC(=O)c3cccs3)sc2C)cc1 | -2.2 | -4.5 | 2.9 | -4.0 | 17.2* | -2.3
Cc1c2cc(O)c(=O)cc-2oc2cc(O)c(O)cc12 | -93.6 | -18.8 | 93.5* | -2.1 | 2.0 | -0.5
Cc1ccc(Nc2nc(N/N=C/c3c[nH]c4ccccc34)nc(N3CCOCC3)n2)cc1 | · | · | · | 15.9 | · | -0.6
O=C1N/C(=C/c2ccc(N3CCCC3)cc2)C(=O)N1c1ccccc1 | · | · | · | 16.2 | · | 1.9
O=S(=O)(Nc1nc(-c2sccc2Cl)cs1)c1cc(Cl)ccc1Cl | -24.0 | -11.8 | 26.4* | 0.9 | -3.8 | -2.9
C(=N\Nc1nc(Nc2ccccc2)nc(N2CCOCC2)n1)/c1c[nH]c2ccccc12 | -4.4 | 46.6* | 7.2 | 13.0 | -7.6 | -1.9
COc1ccccc1-c1nnc2sc(-c3ccc(N(C)C)cc3)nn12 | · | · | · | 29.4* | · | 3.0
Cc1c(Cl)cccc1NC(=O)CCC(=O)NNC(=O)c1ccccc1Cl | -5.6 | 2.3 | 8.0 | -9.2 | -7.8 | -1.8
CCOc1cc(C(=O)CSc2nnc(CNc3ccc(Cl)cc3)o2)ccc1NC(=O)CC | -2.0 | 47.0* | -0.3 | 26.9 | 10.1 | 7.8*
Cc1nc(NCc2ccc3c(c2)OCO3)c2nnn(Cc3ccccc3)c2n1 | · | · | · | -4.1 | · | 6.8*
C=CCc1cccc2cc(C(=O)Nc3ccc(S(=O)(=O)Nc4nnc(CC)s4)cc3)c(=O)oc12 | · | · | · | 1.7 | · | -0.7
COCCNC(=O)c1c(N)n(CCCn2ccnc2)c2nc3ccccc3nc12 | 2.2 | -5.3 | -3.6 | 11.6 | 18.1* | 0.0
CN(C)c1ccc(-c2nn3c(-c4ccccc4Cl)nnc3s2)cc1 | 7.4 | -30.0 | -9.5 | -11.0 | -4.0 | 4.6
CCSc1nc(-c2ccccc2)nc(C(Cl)Cl)n1 | · | · | · | -4.4 | · | 7.6*
COc1cc(/C=C/C(=O)O)cc(S(=O)(=O)Nc2cccc(SC)c2)c1OC | · | · | · | 7.7 | · | -0.1
O=C(c1ccc(Cl)cc1)c1cnc(-c2ccc(Cl)cc2)s1 | -40.1 | 17.9 | 41.2* | 7.5 | -1.6 | -2.4
O=C(Cc1c[nH]c2ccccc12)Nc1nc2ccccc2[nH]1 | 5.0 | 10.1 | -6.1 | 18.3 | 608.7* | -1.5
Nc1ccc(O)cc1C(=O)OCC(=O)c1ccc(C2CCCCC2)cc1 | · | · | · | 12.8 | · | 6.3*
Cc1ccc2nc(SCC(=O)Nc3cc([N+](=O)[O-])ccc3F)[nH]c2c1 | · | · | · | 13.9 | · | 0.5
COc1ccc(OC)c(NC(=O)Cc2nn(C)c(=O)c3ccccc23)c1 | 12.2 | -17.9 | -12.8 | 8.6 | -0.3 | -1.8
CCCCOC(=O)c1ccc(-c2ccc(/C=N/NC(=S)NCC)o2)cc1 | -0.8 | -37.5 | -3.4 | -1.4 | 23.5* | 6.0
CCn1cc(C(=O)NCc2ccc(C)o2)c2cc(OC)c(OC)cc2c1=O | 3.5 | -21.7 | -5.9 | -9.1 | 17.4* | -0.1
COc1cc(-c2nnc(SCC3(c4ccc(Br)cc4)OCCO3)o2)cc(OC)c1OC | -5.9 | -27.4 | 10.8 | -8.8 | -8.7 | -2.2
SMILES | LYP act | S1P2 blocker | LYP inh 2 | GALR2 blocker | S1P2 agonist | GALR2 agonist
CN1C(=O)C(c2nnc(Nc3cccc4ccccc34)s2)C2CC1(C)Oc1ccccc12 (configuration not stated) | · | · | · | 9.4 | · | -0.8
C=CCNC(=S)NNC(=O)c1cccn(Cc2ccc(Cl)cc2Cl)c1=O | -47.3 | 12.4 | 48.6* | -12.2 | -3.3 | -1.1
COc1ccc(CNC(=O)COC(=O)C2CCC(C(C)(C)C)CC2)cc1 (configuration not stated) | · | · | · | 4.4 | · | 1.5
Nc1nonc1C(=O)NCCNCc1ccccc1OCc1ccccc1F | 7.8 | 1.8 | -10.1 | 6.0 | -2.0 | -2.2
C=CC[C@@H]1C=C[C@H](O/N=C/c2ccc(C(=O)N3[C@H](c4ccc(C)cc4)[C@@H](C)CC[C@H]3C(=O)OC)cc2)[C@@H](CO)O1 | · | · | · | -1.1 | · | -0.9
O=C1NC(=S)S/C1=C/c1ccc(N2CCOCC2)o1 | · | · | · | 6.4 | · | -0.5
Cc1csc(NC(=O)CSc2nnc(-c3cc(C)on3)o2)n1 | · | · | · | 5.0 | · | -0.8
CCC(C)n1c(NC(=O)c2ccccc2)c(C#N)c2nc3ccccc3nc21 (configuration not stated) | 2.9 | -76.8 | 2.4 | 1.6 | 55.9* | 33.8*
CCOC(=O)Nc1ccc2c(c1)N(C(=O)CCN1CCOCC1)c1ccccc1S2=O (configuration not stated) | -3.5 | 28.5 | 0.7 | 40.6* | -9.6 | -1.8
O=C(NCc1cccs1)C(=O)NCC1OCCCN1S(=O)(=O)c1ccccc1 (configuration not stated) | · | · | · | 0.5 | · | 0.1
CCCCNC(=O)c1cc2c(=O)n3cccc(C)c3nc2n(Cc2ccccc2)c1=N | · | · | · | 3.9 | · | 7.7*
CC(C)CC(=O)Nc1cc([N+](=O)[O-])ccc1Cl | 7.8 | 7.0 | -4.8 | -7.6 | 17.4* | -3.0
CN(C)c1nc(N)nc(CSc2n[nH]c(-c3ccccc3)n2)n1 | 3.2 | -29.9 | -6.8 | -1.2 | 30.6* | -1.8
CCSc1nnc(NC(=O)C(C)(C(F)(F)F)C(F)(F)F)s1 | 5.4 | 7.1 | -9.1 | 4.9 | -11.3 | -2.2
Cc1nc(NC(=O)c2ccc(Cl)cc2)sc1-c1csc(Nc2cccc(F)c2)n1 | -1.8 | 16.7 | 5.6 | 11.8 | -7.1 | -0.7
Cc1cc(=O)oc2cc(Nc3ccccc3)ccc12 | · | · | · | 11.5 | · | 0.1
CN(c1ccccc1)c1nc(N)c(C#N)c(CC#N)c1C#N | · | · | · | -24.7 | · | 0.4
CCCCCCCC#Cc1ccccc1/C=N/S(=O)c1ccc(C)cc1 (configuration not stated) | · | · | · | 3.3 | · | -2.1
CCNC(=S)NNC(=O)c1cccn(Cc2ccc(Cl)cc2Cl)c1=O | -59.0 | 15.7 | 60.1* | 2.5 | -1.8 | -3.1
O=C1N/C(=N\N=C\c2cccnc2)SC1Cc1ccc(SC(F)F)cc1 (configuration not stated) | -8.4 | -15.6 | 10.0 | 11.2 | 30.5* | -0.9
COc1cccc(-n2cnc3scc(-c4cccs4)c3c2=O)c1 | 6.6 | -42.4 | -7.3 | 4.9 | 1.1 | -3.1
CC(C)CN(CC(C)C)c1nc(N)c(C#N)c(CC#N)c1C#N | -5.7 | -28.3 | 8.8 | -3.1 | -2.6 | 6.3*
Cc1ccccc1C(=O)NNC(=O)CCC(=O)Nc1cccc(Cl)c1C | · | · | · | -3.7 | · | -0.4
CCOC(=O)c1nc(S(C)(=O)=O)ncc1N1CCOCC1 | -2.8 | 3.9 | 1.1 | 2.3 | -3.6 | -2.1
Cc1ccc2nc3c(cc(C#N)c(=O)n3CC3CCCO3)c(=O)n2c1 (configuration not stated) | · | · | · | -5.3 | · | 6.8*
Cc1cc(SCC(=O)N(C)CC(=O)Nc2ccc(F)cc2)nc2ccccc12 | · | · | · | 11.5 | · | -0.7

Bioassay records (PubChem BioAssay)
